# Shown is part of a subset that was picked to be rich in hits.
# NOMO-1 viab: STK33 inhibitor candidate reducing NOMO-1 cell viability; inhibition, % (no concentration beside the values); 37,000 tested, 7.5% active; AID 2330; NOMO-1 AML viability, CellTiter-Glo luminescence, 72 h; in the data active = inhibition above about 80%; inconclusive = no clear call, values can overlap the other calls
# STK33 kin inh: human STK33 kinase inhibition. AID 2322. inhibition, % at 12.5 µM. 27,000 tested, 0.44% active. ADP-Glo luminescence, MBP substrate. Q9BYT3; in the data active = inhibition above about 20%; inconclusive = no clear call, values can overlap the other calls
# Target sequence (Q9BYT3 whole entry, looked up): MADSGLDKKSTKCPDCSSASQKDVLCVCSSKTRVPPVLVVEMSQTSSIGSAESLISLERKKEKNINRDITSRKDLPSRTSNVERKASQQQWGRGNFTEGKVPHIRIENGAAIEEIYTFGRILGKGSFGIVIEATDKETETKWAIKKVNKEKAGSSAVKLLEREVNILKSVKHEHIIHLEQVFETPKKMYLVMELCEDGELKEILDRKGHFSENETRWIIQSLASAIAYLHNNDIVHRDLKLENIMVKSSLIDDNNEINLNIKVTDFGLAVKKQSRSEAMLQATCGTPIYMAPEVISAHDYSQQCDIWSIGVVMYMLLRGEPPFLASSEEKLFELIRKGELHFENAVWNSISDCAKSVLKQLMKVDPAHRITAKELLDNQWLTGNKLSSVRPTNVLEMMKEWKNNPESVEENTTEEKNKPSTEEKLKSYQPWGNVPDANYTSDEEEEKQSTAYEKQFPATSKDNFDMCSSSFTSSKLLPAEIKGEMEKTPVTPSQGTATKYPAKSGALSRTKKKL
# PD-1 reversal: activators reversing PD-1 mediated T-cell inhibition; primary human CD4 T cells, PD-L1 beads, CellTiter-Glo 96 h; activation, % (no concentration beside the values); 29,000 tested, under 10 active; AID 2316; call rule not given here;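 also: 0% = median vehicle wells and 100% = positive control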
# The depositor's hits bear a star; ? = inconclusive; . = no result given.
SMILES,NOMO-1 viab,STK33 kin inh,PD-1 reversal
C[C@H](CO)N1C[C@H](C)[C@H](CN(C)Cc2ccccc2)Oc2ccc(NS(=O)(=O)c3ccc(Cl)cc3)cc2C1=O,17,1,0
C[C@H](CO)N1C[C@H](C)[C@H](CN(C)Cc2ccccc2)Oc2ccc(NS(=O)(=O)c3ccc(F)cc3)cc2CC1=O,52,0,3
C[C@@H]1CN([C@@H](C)CO)C(=O)c2cccc(NC(=O)c3nc4ccccc4s3)c2O[C@@H]1CN(C)Cc1ccccc1,104*,.,-5
CC(=O)NCCOc1c(C)cccc1C,8,0,3
C[C@H]1CN([C@@H](C)CO)C(=O)c2cc(NC(=O)NC3CCCCC3)ccc2O[C@@H]1CN(C)Cc1ccccc1,-1,.,1
C[C@H](CO)N1C[C@H](C)[C@@H](CN(C)Cc2ccccc2)Oc2ccc(NC(=O)Nc3ccc(C(F)(F)F)cc3)cc2C1=O,122*,.,-4
COc1ccc(S(=O)(=O)N(C)CC(=O)Nc2ccccc2Br)cc1Cl,19,6,2
C[C@H](CO)N1C[C@H](C)[C@@H](CN(C)Cc2ccccc2)Oc2c(NC(=O)C3CCCCC3)cccc2C1=O,63,.,-3
COc1ccc2[nH]cc(CCNC(=O)Nc3ccc(Cl)c(Cl)c3)c2c1,-10,-1,.
C[C@H]1CN([C@@H](C)CO)C(=O)c2cc(NC(=O)Nc3ccc(F)cc3)ccc2O[C@H]1CN(C)Cc1ccncc1,100*,-4,-2
COC(=O)c1cccc(NC(=O)C(C)Oc2ccc3c(C)cc(=O)oc3c2)c1 (stereo not drawn),17,4,.
CCc1nnc2sc(-c3ccc(N)cc3)nn12,16,.,0
C[C@@H]1CN([C@@H](C)CO)C(=O)c2cccc(NS(=O)(=O)c3ccc(F)cc3)c2O[C@H]1CN(C)C(=O)Nc1ccc(C(F)(F)F)cc1,2,.,0
COc1ccc(CN(C)C[C@H]2Oc3ccc(NS(=O)(=O)c4ccc(F)cc4)cc3CC(=O)N([C@H](C)CO)C[C@H]2C)cc1,18,-3,1
COc1ccc(C(=O)CSc2nnc(-c3ccccc3Cl)n2-c2ccccc2)cc1,27,-5,2
C[C@@H]1CN([C@H](C)CO)C(=O)Cc2cc(NS(=O)(=O)c3ccccc3)ccc2O[C@@H]1CN(C)Cc1ccc(C(F)(F)F)cc1,?,-5,-5
C[C@H](CO)N1C[C@H](C)[C@H](CN(C)Cc2ccc(Cl)c(Cl)c2)Oc2ccc(NC(=O)Nc3ccc4c(c3)OCO4)cc2CC1=O,94*,.,.
NCCCCNS(=O)(=O)c1ccc2ccccc2c1,1,0,1
C[C@@H]1CN([C@H](C)CO)C(=O)Cc2cc(NC(=O)Nc3ccc(F)cc3)ccc2O[C@@H]1CN(C)Cc1ccc(Oc2ccccc2)cc1,114*,0,-6
COc1ccc([Si](C)(C)[C@@H]2[C@@H](CCn3cc(CCO)nn3)O[C@]3(C(=O)N(Cc4ccc(N5CCC5=O)cc4)c4ccccc43)[C@H]2C)cc1,.,22*,.
N=c1ncn(Cc2ccccc2)c2nc(SCC(=O)O)[nH]c12,0,-2,3
C[C@@H]1CCCCO[C@@H](CN(C)Cc2ccc(C(F)(F)F)cc2)[C@@H](C)CN([C@H](C)CO)C(=O)c2cc(NC(=O)CCCCCC(=O)Nc3ccccc3N)ccc2O1,125*,.,1
C[C@@H]1CN([C@H](C)CO)C(=O)Cc2cc(NC(=O)NC3CCCCC3)ccc2O[C@H]1CN(C)Cc1ccc(C(F)(F)F)cc1,93*,9,.
COc1ccc(C(=O)c2oc3ccccc3c2NC(=O)COc2ccc(F)cc2)cc1,19,0,.
Cc1ccc(S(=O)(=O)N(C)C[C@@H]2Oc3ccc(NC(=O)C4CC4)cc3CC(=O)N([C@@H](C)CO)C[C@@H]2C)cc1,84*,-1,0
SMILES,NOMO-1 viab,STK33 kin inh,PD-1 reversal
C=CC(C)(O)CC(/C=C(\C)CC(/C=C(\C)CCC=C(C)C)OC(C)=O)OC(C)=O (stereo not drawn),98*,-8,-1
CCOC(=O)c1cnn(C(=O)Cc2cccc(OC)c2)c1N,23,.,0
O=C(c1ccc(Br)cc1)C(C(=O)N1CCCCC1)n1ccccc1=O (stereo not drawn),10,.,1
CS(=O)(=NS(=O)(=O)c1cccs1)c1ccc(OC(=O)c2ccc(Cl)cc2)cc1 (stereo not drawn),26,.,-1
Cc1ccc(C(=O)CCNc2ccc3c(c2)oc2ccccc23)o1,-2,2,-10
C[C@@H]1CN([C@@H](C)CO)C(=O)c2cc(NS(=O)(=O)c3ccccc3)ccc2O[C@@H]1CN(C)Cc1ccc(C(F)(F)F)cc1,3,0,3
C[C@H](CO)N1C[C@H](C)[C@H](CN(C)Cc2ccc(C(F)(F)F)cc2)Oc2ccc(NC(=O)Nc3cccc4ccccc34)cc2CC1=O,125*,5,.
COc1cc(OC)c(OC)cc1CN1CCN(Cc2ccccn2)CC1,-2,-1,1
C[C@@H]1CN([C@H](C)CO)C(=O)Cc2cc(NC(=O)CCCCCC(=O)Nc3ccccc3N)ccc2O[C@@H]1CN(C)Cc1ccc(Cl)c(Cl)c1,137*,.,-3
CCOc1ccc2nc(SCC(=O)Nc3ccc(Br)cc3F)sc2c1,33,0,1
Cc1cc(C)nc(N(C#N)C(C(=O)c2ccccc2)c2ccccc2)n1 (stereo not drawn),110*,-1,.
Cc1c(C(N)=O)sc2ncn(CC(=O)Nc3cc(Cl)ccc3Cl)c(=O)c12,-1,-3,-2
CN(c1ccc(OCC(=O)O)cc1)S(=O)(=O)c1ccc(F)cc1,19,0,3
C[C@@H]1CCCCO[C@@H](CN(C)Cc2ccccc2)[C@@H](C)CN([C@H](C)CO)C(=O)c2cc(NC(=O)Nc3ccc(C(F)(F)F)cc3)ccc2O1,115*,2,-8
C[C@H]1CN([C@@H](C)CO)C(=O)Cc2cc(NC(=O)Cc3ccccc3)ccc2O[C@H]1CN(C)Cc1ccc(Cl)c(Cl)c1,?,3,-2
C[C@@H]1CN([C@H](C)CO)C(=O)Cc2cc(NC(=O)NC3CCCCC3)ccc2O[C@@H]1CN(C)Cc1ccccc1,42,.,-1
C[C@H](CO)N1C[C@H](C)[C@H](CN(C)Cc2ccc(C(F)(F)F)cc2)Oc2c(NC(=O)Nc3ccc(C(F)(F)F)cc3)cccc2C1=O,110*,.,-5
Cc1ccc(Oc2coc3cc(OCC(=O)Nc4ccccc4C(F)(F)F)ccc3c2=O)cc1,-8,1,1
CCN(CC)C(=S)NC(=S)c1ccc(C)cc1,122*,.,-7
CC(=O)Nc1ccc(S(=O)(=O)NC2(C(F)(F)F)C(=O)N(C3CCCCC3)C(C)=C2C(C)=O)cc1 (stereo not drawn),8,2,.
CCC(C)C(NC(=O)C(C)(C)NC(=O)C(C)(CC)NC(=O)C(N)Cc1c[nH]c2ccccc12)C(=O)NC(=O)CCC(NC(C)=O)C(=O)O (stereo not drawn),0,-4,0
N#CCC(c1ccccc1)c1ccccc1,-5,.,-1
CC1OC(OC2CCC3(C)C(CCC4(C)C3CC=C3C5CC(C)(C)CCC5(C(=O)OC5OC(CO)C(OC6OCC(OC7OC(CO)C(O)C(O)C7O)C(OC7OCC(O)C(O)C7O)C6O)C(O)C5O)CCC34C)C2(C)C)C(O)C(O)C1OC1OCC(O)C(O)C1O (stereo not drawn),0,-2,-1
COc1ccc2cc1Oc1ccc(cc1)C[C@H]1c3cc(c(OC)cc3CCN1C)Oc1c(OC)c(OC)cc3c1[C@H](C2)N(C)CC3,121*,-2,.
C[C@@H]1CN([C@H](C)CO)C(=O)c2cc(NC(=O)Cc3cn(C)c4ccccc34)ccc2O[C@H]1CN(C)Cc1ccc(-c2ccccc2)cc1,96*,.,-4
SMILES,NOMO-1 viab,STK33 kin inh,PD-1 reversal
O=C(Nc1cccc(Br)c1)C1CN(S(=O)(=O)c2ccccc2)CCN1S(=O)(=O)c1ccccc1 (stereo not drawn),11,4,.
C[C@@H]1CCCCO[C@@H](CN(C)S(=O)(=O)c2ccc(F)cc2)[C@@H](C)CN([C@H](C)CO)C(=O)c2cc(NS(=O)(=O)c3ccc(F)cc3)ccc2O1,68,5,-10
C[C@H]1CN([C@@H](C)CO)C(=O)c2cc(NC(=O)Nc3cccc4ccccc34)ccc2O[C@H]1CN(C)Cc1ccc(Cl)c(Cl)c1,?,1,-2
Cc1ccc(OCCSCc2nc3ccccc3[nH]2)cc1,40,0,-3
COc1ccccc1C(=O)CSc1nnc(-c2ccccc2Cl)n1-c1ccccc1,50,3,4
C[C@H](CO)N1C[C@H](C)[C@@H](CN(C)Cc2ccc(-c3ccccc3)cc2)Oc2c(NC(=O)C3CCCCC3)cccc2C1=O,52,.,.
C[C@H]1CN([C@@H](C)CO)C(=O)Cc2cc(NS(C)(=O)=O)ccc2O[C@@H]1CN(C)Cc1ccc(Oc2ccccc2)cc1,19,4,-6
Cc1ccc(S(=O)(=O)Nc2cccc3c2O[C@H](CN(C)Cc2ccc(C(=O)Nc4ccccc4N)cc2)[C@H](C)CN([C@H](C)CO)C3=O)cc1,129*,.,-1
O=C(Nc1cccc([N+](=O)[O-])c1)Nc1nn(Cc2ccc(Cl)c(Cl)c2)cc1Cl,24,4,.
COc1ccc(CN(C)C[C@@H]2Oc3c(NC(=O)Nc4ccc(OC)cc4)cccc3C(=O)N([C@H](C)CO)C[C@H]2C)cc1,65,.,.
C[C@@H]1CN([C@H](C)CO)C(=O)c2cccc(NC(=O)CCCCCC(=O)Nc3ccccc3N)c2O[C@@H]1CN(C)CC1CCCCC1,119*,.,1

# Assay outcomes: PubChem, Broad Institute
